Holding throughout (experiment): NCI-60 one-dose screen, 48 h (100 = growth as untreated, 0 = no growth, -100 = all killed)
Settings in all cases: 10 µM unless noted

Assay [1] has as its system DU-145 prostate.
The test system of assay [2] is K-562 leukemia.
In assay [3] the test system is MALME-3M melanoma.
Assay [4] has as its system MDA-MB-231 breast.
The test system of assay [5] is RXF 393 renal.
Assay [6] deals with SF-268 CNS.
Assay [7] has as its system SF-295 CNS.
Assay [8] has as its system SF-539 CNS.
Assay [9] concerns UACC-257 melanoma.
In assay [10] the test system is M14 melanoma.

SMILES strings stand for the structures. Compounds without any hit were thinned out: in the full panel of roughly 83,000, 20% have a hit.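 Negative percent growth values reflect cell death: -40 means 40% of the cells present at the start died, and -100 means all died.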 Unmarked numbers belong to inactive results. Active and inactive are the calls of the source. Rule for the calls: active = growth percent below 10; inactive = the rest.

For `C=COC(=O)C(C)(C)C`, the growth in assay [1] is 110%; in [2], 103%; in assay [3], 95.5%; in [4], 113%; in [5], 105%; in assay [6] it was 103%. The growth in assay [7] is 93.1%; in [8], 102%; in assay [9], 107%; in assay [10], 107%.

As to `CCCC(=O)c1cccs1`, the growth in [1] is 109%; in [2], 112%; in assay [3] it was 107%; in assay [4], 104%; in assay [5], 102%; in assay [6], 105%. In addition, the growth is 95.7% in assay [7], 93.7% in assay [8], 92.5% in [9] and 105% in assay [10].

As to `CC(=O)Oc1c(Cl)cccc1-c1ccccc1`, the growth in [1] is 104%; in [2], 101%; in assay [3], 111%; in assay [4], 98.4%; in [5], 110%; in assay [6], 95.1%. Moreover, the growth in assay [7] was 103%; in assay [8], 104%; in assay [9], 87.6%; in assay [10], 108%.

`COc1cc(N)c2ncccc2c1Cl`: the growth is 119% in assay [1]; 102% in assay [2]; 113% in assay [3]; 96.2% in assay [4]; 96.5% in assay [5]; 106% in [6]. The growth in assay [7] was 101%; in assay [8], 87.3%; in assay [9] it was 109%; in assay [10], 103%.

As for `O=C(CCCl)OCCOc1ccccc1`, the growth in assay [1] was 101%; in assay [2], 93.2%; in [3], 97.7%; in assay [4], 111%; in assay [5] it was 112%; in assay [6] it was 94.6%. In addition, the growth is 105% in assay [7], 95.8% in assay [8], 110% in assay [9] and 102% in assay [10].

As to `NC(CO)(CO)c1ccccc1`, the growth in [1] was 101%; in assay [2] it was 111%; in [3] it was 105%; in assay [4] it was 111%; in assay [5], 101%; in [6], 97.6%. In addition, the growth in [7] is 104%; in [8], 104%; in assay [9] it was 96.5%; in assay [10], 94.9%.

On to `CN(C)CCOC(=O)Nc1ccc(Cc2ccc(NC(=O)OCCN(C)C)cc2)cc1`, for which the growth in assay [1] is 86.3% [100 µM]; in assay [2], -30.1% [100 µM] (active); in assay [3], 69.1% [100 µM]; in assay [4] it was 65.8% [100 µM]; in [5], 32.2% [100 µM]; in [6] it was 90.3% [100 µM]. In addition, the growth is 87.6% [100 µM] in assay [7], -66.5% [100 µM] (active) in assay [8], -61.6% [100 µM] (active) in assay [9] and -38.6% [100 µM] (active) in assay [10].

With `Cc1cc(NC(=O)c2ccccc2)c(Cl)cc1N`, the growth was 126% in [1]; 98.8% in assay [2]; 103% in assay [3]; 96% in assay [4]; 124% in assay [5]; 114% in assay [6]. The growth is 94% in assay [7], 95.5% in assay [8], 100% in assay [9] and 95.8% in assay [10].

Take `O=c1cc(Cl)nc2ccccn12`: the growth in [1] is 110%; in assay [2] it was 110%; in assay [3] it was 117%; in [4], 120%; in [5], 106%; in assay [6], 112%. Besides, the growth was 106% in assay [7], 102% in assay [8], 107% in [9] and 107% in assay [10].

With `NC(=S)c1c(N)n(C2OC(CO)C(O)C2O)c2ncnc(N)c12` (stereo not given), the growth is 4.75% (active) in assay [1]; -17.2% (active) in assay [2]; -53.4% (active) in assay [3]; 29.7% in assay [4]; -69.3% (active) in assay [5]; -3.78% (active) in assay [6]. In addition, the growth in assay [7] is -0.294% (active); in [8], -51.2% (active); in [9] it was -10.2% (active); in assay [10], -24.5% (active).

In the case of `CC1CCC(C)(C)c2ccccc21` (stereo not given), the growth in assay [1] is 110%; in assay [2], 115%; in assay [3], 100%; in assay [4], 94.6%; in assay [5], 109%; in assay [6], 104%. Besides, the growth in [7] is 89.2%; in [8], 97.2%; in [9], 100%; in assay [10], 95.7%.

With `CCOC(=O)CNC`, the growth was 116% in assay [1]; 96.8% in [2]; 114% in assay [3]; 97.8% in assay [4]; 108% in assay [5]; 115% in assay [6]. The growth in assay [7] is 96.7%; in assay [8], 99.7%; in assay [9] it was 81.7%; in assay [10], 104%.

Turning to `Cc1ccc(OC(=O)c2ccccc2)cc1`, the growth in [1] is 114%; in [2], 101%; in [3], 123%; in assay [4] it was 126%; in assay [5], 107%; in [6] it was 108%. Moreover, the growth in assay [7] is 117%; in [8] it was 106%; in assay [9], 94.3%; in [10], 113%.

For `Nc1ccc(F)cc1F`, the growth is 110% in assay [1]; 107% in assay [2]; 111% in assay [3]; 93.7% in assay [4]; 92.2% in [5]; 109% in assay [6]. Also, the growth in assay [7] is 104%; in [8], 94.3%; in assay [9], 111%; in assay [10], 101%.

These data come from PubChem BioAssay (NCI).
